Data as given in article PMC7862700, “An all-to-all approach to the identification of sequence-specific readers for epigenetic DNA modifications on cytosine”.

How the values were obtained:
Assay in all cases: DAPPL (digital affinity profiling via proximity ligation, sequencing); 10 mM Tris-HCl pH 7.5, 50 mM NaCl, 1 mM DTT, 4% glycerol, room temperature, 30 min; GST-TFs on glutathione beads, 16-mer random dsDNA library, 0.1% formaldehyde crosslink after washing; high values mean tight binding
[1] = target: T1, FLI1 (Homo sapiens, UniProt Q01543 1-452); conditions: protein: recombinant; tags: N-terminal GST; dsDNA, one strand shown
T1 sequence: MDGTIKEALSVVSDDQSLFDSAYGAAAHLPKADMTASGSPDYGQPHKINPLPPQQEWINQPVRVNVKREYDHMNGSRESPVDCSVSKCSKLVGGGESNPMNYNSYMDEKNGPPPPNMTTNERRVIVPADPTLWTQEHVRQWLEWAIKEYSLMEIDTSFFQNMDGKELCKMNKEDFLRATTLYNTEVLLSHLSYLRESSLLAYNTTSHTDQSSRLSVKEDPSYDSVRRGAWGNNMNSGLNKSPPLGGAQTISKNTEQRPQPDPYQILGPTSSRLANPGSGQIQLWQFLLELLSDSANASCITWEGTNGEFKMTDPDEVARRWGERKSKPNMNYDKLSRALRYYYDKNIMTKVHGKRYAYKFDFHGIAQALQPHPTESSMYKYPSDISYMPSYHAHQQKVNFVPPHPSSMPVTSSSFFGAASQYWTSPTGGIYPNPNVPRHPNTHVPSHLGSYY
In short: (§1)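 Binding signal is defined as a hexamer's read frequency for one factor over its frequency for the tag-only sample. To obtain reads, GST-fused human transcription factors were expressed in yeast, captured on glutathione beads, barcoded with DNA and pooled with that sample. Pools met 200 nmole of a 16-mer random double-stranded DNA library in Tris/NaCl/DTT/glycerol buffer for 30 min at room temperature before washing, 0.1% formaldehyde crosslinking, proximity ligation (BsaI/T4 ligase, 1 h, 37 °C), PCR and Illumina NextSeq500 sequencing.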

[2] = target: T2, ELK1 (Homo sapiens, UniProt P19419 1-428); conditions: protein: recombinant; tags: N-terminal GST; dsDNA, one strand shown
T2 sequence: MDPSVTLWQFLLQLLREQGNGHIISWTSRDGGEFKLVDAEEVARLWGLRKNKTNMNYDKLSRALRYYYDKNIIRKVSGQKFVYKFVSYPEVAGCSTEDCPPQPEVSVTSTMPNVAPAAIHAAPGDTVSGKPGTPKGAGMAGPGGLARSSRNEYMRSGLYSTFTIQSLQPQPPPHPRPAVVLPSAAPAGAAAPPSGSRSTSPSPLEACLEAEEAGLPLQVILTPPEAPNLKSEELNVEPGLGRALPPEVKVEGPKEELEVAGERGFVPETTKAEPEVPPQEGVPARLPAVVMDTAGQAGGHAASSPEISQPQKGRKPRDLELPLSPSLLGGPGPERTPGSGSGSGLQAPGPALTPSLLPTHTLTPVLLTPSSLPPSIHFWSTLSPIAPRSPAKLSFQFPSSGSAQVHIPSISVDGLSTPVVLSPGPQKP
In short: as §1

[3] = target: T3, GABPA (Homo sapiens, UniProt Q06546 1-454); conditions: protein: recombinant; tags: N-terminal GST; dsDNA, one strand shown
T3 sequence: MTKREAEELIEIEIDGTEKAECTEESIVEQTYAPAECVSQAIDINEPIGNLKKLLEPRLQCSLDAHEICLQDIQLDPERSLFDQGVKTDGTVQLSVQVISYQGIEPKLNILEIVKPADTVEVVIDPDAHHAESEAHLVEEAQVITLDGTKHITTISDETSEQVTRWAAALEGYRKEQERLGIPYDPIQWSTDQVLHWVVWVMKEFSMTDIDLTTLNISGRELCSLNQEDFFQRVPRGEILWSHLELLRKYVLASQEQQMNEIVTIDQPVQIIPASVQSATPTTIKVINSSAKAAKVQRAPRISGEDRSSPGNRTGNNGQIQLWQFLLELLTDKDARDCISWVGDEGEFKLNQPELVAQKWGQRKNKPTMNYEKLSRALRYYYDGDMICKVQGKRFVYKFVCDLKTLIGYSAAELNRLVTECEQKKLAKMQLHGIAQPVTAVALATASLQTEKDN
In short: as §1

[4] = target: T4, ERG (Homo sapiens, UniProt P11308 1-479); conditions: protein: recombinant; tags: N-terminal GST; dsDNA, one strand shown
T4 sequence: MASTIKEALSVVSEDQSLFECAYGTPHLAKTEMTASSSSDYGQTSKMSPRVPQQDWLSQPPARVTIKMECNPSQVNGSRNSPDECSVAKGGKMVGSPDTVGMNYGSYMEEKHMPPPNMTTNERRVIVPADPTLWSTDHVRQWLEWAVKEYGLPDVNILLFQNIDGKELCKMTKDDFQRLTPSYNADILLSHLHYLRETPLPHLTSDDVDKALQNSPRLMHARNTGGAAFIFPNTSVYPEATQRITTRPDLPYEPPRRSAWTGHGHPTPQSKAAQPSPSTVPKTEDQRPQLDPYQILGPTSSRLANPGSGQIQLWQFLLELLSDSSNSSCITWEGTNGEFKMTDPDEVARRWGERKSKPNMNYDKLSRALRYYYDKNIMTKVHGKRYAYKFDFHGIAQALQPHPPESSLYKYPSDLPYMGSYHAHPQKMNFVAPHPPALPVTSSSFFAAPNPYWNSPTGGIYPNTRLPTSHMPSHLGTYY
In short: as §1

[5] = target: ELF1 (Homo sapiens, UniProt P32519 1-619); conditions: protein: recombinant; tags: N-terminal GST; dsDNA, one strand shown
Sequence of ELF1 (P32519 whole entry): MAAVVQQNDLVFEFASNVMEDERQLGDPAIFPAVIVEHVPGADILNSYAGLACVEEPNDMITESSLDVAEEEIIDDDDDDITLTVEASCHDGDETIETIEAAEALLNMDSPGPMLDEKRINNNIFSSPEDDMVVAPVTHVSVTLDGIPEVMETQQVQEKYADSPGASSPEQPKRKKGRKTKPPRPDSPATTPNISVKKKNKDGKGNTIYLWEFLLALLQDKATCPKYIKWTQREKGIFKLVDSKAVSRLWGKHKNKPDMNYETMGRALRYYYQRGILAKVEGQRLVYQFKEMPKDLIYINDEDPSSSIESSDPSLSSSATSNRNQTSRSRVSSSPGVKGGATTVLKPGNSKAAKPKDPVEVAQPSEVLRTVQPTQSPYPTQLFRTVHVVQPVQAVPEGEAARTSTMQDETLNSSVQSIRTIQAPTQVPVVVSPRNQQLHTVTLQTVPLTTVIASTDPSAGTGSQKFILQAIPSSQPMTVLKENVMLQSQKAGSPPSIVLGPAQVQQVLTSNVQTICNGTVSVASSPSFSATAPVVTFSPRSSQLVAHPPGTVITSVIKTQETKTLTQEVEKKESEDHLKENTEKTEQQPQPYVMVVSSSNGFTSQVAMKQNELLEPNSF
In short: as §1

[6] = target: T5, EHF (Homo sapiens, UniProt Q9NZC4 1-300); conditions: protein: recombinant; tags: N-terminal GST; dsDNA, one strand shown
T5 sequence: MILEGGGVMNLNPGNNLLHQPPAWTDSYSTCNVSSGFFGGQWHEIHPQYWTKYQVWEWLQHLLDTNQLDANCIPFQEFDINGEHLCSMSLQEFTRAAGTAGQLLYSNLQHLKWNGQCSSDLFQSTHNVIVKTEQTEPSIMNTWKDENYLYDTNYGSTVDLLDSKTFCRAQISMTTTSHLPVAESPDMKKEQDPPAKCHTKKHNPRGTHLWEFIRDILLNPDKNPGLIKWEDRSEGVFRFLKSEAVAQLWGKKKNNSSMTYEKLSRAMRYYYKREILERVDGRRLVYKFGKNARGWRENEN
In short: as §1

[7] = target: SPI1 (Homo sapiens, UniProt P17947 1-270); conditions: protein: recombinant; tags: N-terminal GST; dsDNA, one strand shown
In short: as §1

[8] = target: SPIB (Homo sapiens, UniProt Q01892 1-262); conditions: protein: recombinant; tags: N-terminal GST; dsDNA, one strand shown
Sequence of SPIB (Q01892 whole entry): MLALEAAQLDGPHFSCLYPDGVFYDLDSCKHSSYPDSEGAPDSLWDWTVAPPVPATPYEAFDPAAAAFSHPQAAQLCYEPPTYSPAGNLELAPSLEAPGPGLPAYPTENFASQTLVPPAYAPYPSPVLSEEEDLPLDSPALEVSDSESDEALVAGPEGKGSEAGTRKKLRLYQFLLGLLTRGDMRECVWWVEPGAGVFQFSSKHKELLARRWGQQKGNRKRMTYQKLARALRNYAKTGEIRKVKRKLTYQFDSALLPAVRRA
In short: as §1

[9] = target: T6, ELK3 (Homo sapiens, UniProt P41970 1-407); conditions: protein: recombinant; tags: N-terminal GST; dsDNA, one strand shown
T6 sequence: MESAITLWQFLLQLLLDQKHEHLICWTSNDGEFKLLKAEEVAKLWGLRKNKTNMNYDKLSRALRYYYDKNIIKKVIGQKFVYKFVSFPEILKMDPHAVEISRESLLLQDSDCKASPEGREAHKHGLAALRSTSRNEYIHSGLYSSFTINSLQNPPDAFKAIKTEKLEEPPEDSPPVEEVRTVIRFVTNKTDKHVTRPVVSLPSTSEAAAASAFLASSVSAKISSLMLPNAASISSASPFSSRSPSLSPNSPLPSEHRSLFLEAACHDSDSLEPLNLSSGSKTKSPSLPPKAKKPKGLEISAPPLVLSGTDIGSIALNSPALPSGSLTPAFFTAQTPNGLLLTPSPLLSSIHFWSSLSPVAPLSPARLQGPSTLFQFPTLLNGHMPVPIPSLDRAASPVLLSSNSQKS
In short: as §1

[10] = target: T7, FEV (Homo sapiens, UniProt Q99581 1-238); conditions: protein: recombinant; tags: N-terminal GST; dsDNA, one strand shown
T7 sequence: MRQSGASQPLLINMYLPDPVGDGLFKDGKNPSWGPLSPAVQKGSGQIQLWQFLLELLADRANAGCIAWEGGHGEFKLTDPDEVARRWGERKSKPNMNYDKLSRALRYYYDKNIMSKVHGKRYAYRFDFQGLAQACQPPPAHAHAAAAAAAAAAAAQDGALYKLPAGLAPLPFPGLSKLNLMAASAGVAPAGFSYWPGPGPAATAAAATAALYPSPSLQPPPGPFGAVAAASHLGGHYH
In short: as §1

[11] = target: ETV5 (Homo sapiens, UniProt P41161 1-510); conditions: protein: recombinant; tags: N-terminal GST; dsDNA, one strand shown
Sequence of ETV5 (P41161 whole entry): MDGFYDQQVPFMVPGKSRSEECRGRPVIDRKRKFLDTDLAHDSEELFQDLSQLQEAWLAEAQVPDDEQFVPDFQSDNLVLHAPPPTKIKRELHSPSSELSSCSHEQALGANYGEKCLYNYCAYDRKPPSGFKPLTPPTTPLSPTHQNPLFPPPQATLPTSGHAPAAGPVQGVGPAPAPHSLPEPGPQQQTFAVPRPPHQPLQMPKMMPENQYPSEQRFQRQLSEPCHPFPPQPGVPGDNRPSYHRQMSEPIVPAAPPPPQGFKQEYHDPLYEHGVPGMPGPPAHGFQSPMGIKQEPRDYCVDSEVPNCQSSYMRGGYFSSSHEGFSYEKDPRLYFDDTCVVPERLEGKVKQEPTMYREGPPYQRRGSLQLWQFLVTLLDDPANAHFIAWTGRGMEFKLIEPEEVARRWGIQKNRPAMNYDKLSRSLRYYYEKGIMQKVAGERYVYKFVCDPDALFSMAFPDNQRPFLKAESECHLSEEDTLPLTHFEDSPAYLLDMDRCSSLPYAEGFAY
In short: as §1

[12] = target: HSF1 (Homo sapiens, UniProt Q00613 1-529); conditions: protein: recombinant; tags: N-terminal GST; chain copies: 3; dsDNA, one strand shown
Sequence of HSF1 (Q00613 whole entry): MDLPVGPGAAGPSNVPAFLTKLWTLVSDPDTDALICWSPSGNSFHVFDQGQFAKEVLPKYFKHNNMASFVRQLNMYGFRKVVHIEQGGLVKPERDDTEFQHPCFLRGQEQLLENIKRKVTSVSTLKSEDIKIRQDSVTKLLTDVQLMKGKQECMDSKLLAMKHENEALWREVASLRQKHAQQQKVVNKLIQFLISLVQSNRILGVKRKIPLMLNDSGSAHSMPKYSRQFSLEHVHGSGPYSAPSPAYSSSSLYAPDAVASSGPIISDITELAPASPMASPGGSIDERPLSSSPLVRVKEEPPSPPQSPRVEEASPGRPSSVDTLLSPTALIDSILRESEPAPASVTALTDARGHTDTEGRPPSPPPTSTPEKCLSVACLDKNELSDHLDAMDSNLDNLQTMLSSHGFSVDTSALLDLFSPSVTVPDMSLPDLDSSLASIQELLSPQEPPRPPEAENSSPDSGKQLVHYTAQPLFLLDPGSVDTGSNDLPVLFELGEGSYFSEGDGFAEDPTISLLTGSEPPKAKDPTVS
In short: as §1

[13] = target: T8, SPIC (Homo sapiens, UniProt Q8N5J4 1-248); conditions: protein: recombinant; tags: N-terminal GST; dsDNA, one strand shown
T8 sequence: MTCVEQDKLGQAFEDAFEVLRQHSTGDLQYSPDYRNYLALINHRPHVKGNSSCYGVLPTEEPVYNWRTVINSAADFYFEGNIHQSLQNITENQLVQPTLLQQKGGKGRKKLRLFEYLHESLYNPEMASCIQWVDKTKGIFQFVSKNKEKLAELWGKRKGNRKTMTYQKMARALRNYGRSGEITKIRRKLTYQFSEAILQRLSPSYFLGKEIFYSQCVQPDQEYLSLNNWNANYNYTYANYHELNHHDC
In short: as §1

[14] = target: ELF4 (Homo sapiens, UniProt Q99607 1-663); conditions: protein: recombinant; tags: N-terminal GST; dsDNA, one strand shown
Sequence of ELF4 (Q99607 whole entry): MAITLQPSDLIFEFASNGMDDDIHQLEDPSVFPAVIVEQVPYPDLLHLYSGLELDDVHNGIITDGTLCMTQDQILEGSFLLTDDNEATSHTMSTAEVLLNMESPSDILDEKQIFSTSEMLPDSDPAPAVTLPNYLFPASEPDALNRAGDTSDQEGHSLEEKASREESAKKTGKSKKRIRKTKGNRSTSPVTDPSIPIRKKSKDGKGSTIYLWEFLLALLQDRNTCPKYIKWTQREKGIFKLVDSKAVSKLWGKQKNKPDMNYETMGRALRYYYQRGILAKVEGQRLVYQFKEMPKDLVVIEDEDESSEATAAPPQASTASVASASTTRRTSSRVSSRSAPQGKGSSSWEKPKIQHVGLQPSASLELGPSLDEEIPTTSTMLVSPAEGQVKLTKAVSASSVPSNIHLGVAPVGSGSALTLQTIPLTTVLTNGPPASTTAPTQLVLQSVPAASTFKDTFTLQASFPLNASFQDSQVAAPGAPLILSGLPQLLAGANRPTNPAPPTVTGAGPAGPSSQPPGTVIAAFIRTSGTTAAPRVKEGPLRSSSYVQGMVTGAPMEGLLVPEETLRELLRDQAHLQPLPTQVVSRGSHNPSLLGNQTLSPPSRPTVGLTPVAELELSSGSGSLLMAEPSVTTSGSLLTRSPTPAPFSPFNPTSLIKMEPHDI
In short: as §1

[15] = target: T9, ELK4 (Homo sapiens, UniProt P28324-2 1-405); conditions: protein: recombinant; tags: N-terminal GST; dsDNA, one strand shown
T9 sequence: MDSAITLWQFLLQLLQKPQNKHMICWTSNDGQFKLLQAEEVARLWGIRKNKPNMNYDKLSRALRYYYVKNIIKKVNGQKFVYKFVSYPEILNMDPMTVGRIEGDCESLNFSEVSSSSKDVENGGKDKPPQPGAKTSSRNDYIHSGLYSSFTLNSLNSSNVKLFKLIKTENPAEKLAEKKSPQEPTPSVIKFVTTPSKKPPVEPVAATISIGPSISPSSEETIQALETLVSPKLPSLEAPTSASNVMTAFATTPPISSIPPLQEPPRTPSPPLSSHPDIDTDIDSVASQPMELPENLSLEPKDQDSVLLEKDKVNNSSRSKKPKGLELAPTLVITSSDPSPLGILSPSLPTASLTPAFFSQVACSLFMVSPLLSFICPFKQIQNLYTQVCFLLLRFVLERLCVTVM
In short: as §1

[16] = target: T10, ETV2 (Homo sapiens, UniProt O00321 1-342); conditions: protein: recombinant; tags: N-terminal GST; dsDNA, one strand shown
T10 sequence: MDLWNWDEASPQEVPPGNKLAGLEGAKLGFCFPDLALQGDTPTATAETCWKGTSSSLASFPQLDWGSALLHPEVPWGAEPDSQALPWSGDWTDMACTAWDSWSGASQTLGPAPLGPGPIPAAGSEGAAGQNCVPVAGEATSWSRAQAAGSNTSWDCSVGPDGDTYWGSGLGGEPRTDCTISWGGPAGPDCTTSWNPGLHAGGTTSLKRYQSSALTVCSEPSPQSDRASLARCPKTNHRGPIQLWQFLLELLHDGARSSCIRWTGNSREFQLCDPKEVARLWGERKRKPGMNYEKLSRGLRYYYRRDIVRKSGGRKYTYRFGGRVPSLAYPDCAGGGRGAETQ
In short: as §1

[17] = target: T11, ELF3 (Homo sapiens, UniProt P78545 1-371); conditions: protein: recombinant; tags: N-terminal GST; dsDNA, one strand shown
T11 sequence: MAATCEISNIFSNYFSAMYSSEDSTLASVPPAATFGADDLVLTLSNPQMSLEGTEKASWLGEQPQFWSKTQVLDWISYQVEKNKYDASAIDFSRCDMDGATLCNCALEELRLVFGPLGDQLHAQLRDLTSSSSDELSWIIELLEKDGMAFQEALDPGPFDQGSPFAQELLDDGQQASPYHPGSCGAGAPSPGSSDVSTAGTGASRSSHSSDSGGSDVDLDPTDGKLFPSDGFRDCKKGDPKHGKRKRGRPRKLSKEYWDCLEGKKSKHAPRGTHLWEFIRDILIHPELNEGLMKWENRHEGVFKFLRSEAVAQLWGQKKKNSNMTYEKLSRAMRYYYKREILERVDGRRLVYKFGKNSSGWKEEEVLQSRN
In short: as §1

[18] = target: CRX (Homo sapiens, UniProt O43186 1-299); conditions: protein: recombinant; tags: N-terminal GST; dsDNA, one strand shown
Sequence of CRX (O43186 whole entry): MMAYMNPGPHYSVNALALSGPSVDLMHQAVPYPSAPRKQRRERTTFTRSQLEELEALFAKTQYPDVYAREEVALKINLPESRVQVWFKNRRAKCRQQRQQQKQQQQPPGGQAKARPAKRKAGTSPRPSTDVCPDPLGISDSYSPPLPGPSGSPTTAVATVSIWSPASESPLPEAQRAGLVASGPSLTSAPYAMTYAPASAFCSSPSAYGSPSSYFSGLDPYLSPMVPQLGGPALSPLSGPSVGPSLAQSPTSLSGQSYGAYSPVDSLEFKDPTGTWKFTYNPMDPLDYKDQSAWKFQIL
In short: as §1

[19] = target: ETV1 (Homo sapiens, UniProt P50549 1-477); conditions: protein: recombinant; tags: N-terminal GST; dsDNA, one strand shown
Sequence of ETV1 (P50549 whole entry): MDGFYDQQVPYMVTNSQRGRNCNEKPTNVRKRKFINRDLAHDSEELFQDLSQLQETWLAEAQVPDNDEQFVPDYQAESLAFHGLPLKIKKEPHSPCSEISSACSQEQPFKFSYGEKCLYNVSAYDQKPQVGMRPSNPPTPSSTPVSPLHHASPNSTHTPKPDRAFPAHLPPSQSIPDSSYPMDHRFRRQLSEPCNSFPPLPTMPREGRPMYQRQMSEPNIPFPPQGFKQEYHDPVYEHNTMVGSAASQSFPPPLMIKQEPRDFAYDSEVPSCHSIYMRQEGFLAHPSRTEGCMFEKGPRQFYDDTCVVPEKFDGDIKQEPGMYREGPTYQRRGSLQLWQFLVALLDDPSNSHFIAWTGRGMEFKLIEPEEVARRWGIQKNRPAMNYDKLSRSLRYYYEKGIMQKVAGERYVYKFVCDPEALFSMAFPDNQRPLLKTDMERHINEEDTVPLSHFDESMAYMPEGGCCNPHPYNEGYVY
In short: as §1

Sequence: TTTCCG
- binding signal [1]: 3.86 fold enrichment (6-mer frequency, TF over GST control)
- binding signal [2]: 3.68 fold enrichment (6-mer frequency, TF over GST control)
- binding signal [3]: 3.28 fold enrichment (6-mer frequency, TF over GST control)
- binding signal [4]: 4.93 fold enrichment (6-mer frequency, TF over GST control)
- binding signal [5]: 3.41 fold enrichment (6-mer frequency, TF over GST control)
- binding signal [6]: 3.75 fold enrichment (6-mer frequency, TF over GST control)
- binding signal [7]: 3.47 fold enrichment (6-mer frequency, TF over GST control)
- binding signal [8]: 3.89 fold enrichment (6-mer frequency, TF over GST control)
- binding signal [9]: 4.01 fold enrichment (6-mer frequency, TF over GST control)
- binding signal [10]: 5.31 fold enrichment (6-mer frequency, TF over GST control)
- binding signal [11]: 4.02 fold enrichment (6-mer frequency, TF over GST control)
- binding signal [12]: 1.48 fold enrichment (6-mer frequency, TF over GST control)
- binding signal [13]: 3.86 fold enrichment (6-mer frequency, TF over GST control)
- binding signal [14]: 3.35 fold enrichment (6-mer frequency, TF over GST control)
- binding signal [15]: 2.97 fold enrichment (6-mer frequency, TF over GST control)
- binding signal [16]: 3.65 fold enrichment (6-mer frequency, TF over GST control)
- binding signal [17]: 3.54 fold enrichment (6-mer frequency, TF over GST control)
- binding signal [18]: 1.39 fold enrichment (6-mer frequency, TF over GST control)
- binding signal [19]: 3.76 fold enrichment (6-mer frequency, TF over GST control)
